Experimental data from PubChem BioAssay AID1345082 (National Center for Advancing Translational Sciences (NCATS), 2018).
Among all 94,000 compounds or so, about 4,000 (4.3%) were called active. Another 29% or so got no clear call; they are omitted. Calls come from the whole dose curve; as a rule, active = well fitted inhibition curve with a large enough effect; inconclusive = small, poorly fitted or top-dose-only effect; inactive = no such curve, though single readings can be large or run the other way. Shown is part of a subset that was picked to be rich in actives. Entries that show only a call come without a potency.
Potency is the fitted concentration of half-maximal effect.

Experiment: Cytotoxic Profiling in NIH 3T3 Cell Line of Diverse Libraries Using Quantitative High-Throughput Screening; note: nearly all actives have a fitted effect of over 55% in size
Conditions: NIH 3T3 viability, CellTiter-Glo ATP luminescence, 48-72 h; series mostly up to 96.7 µM
How it was run: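 Cells were seeded at 400 per well, treated with pin-transferred compound, and kept 48 or 72 hr at 37 °C before CellTiter-Glo addition and luminescence imaging of cellular ATP.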
In the case of COc1ccc(C2Cn3nnc(-c4noc(-c5sccc5C)n4)c3CO2)cc1 (stereo not drawn), the Potency is reported as “inactive”.
For O=C(NCc1nnc2n1C(C(=O)NC1CC1)CC2)c1ccncc1 (stereo not drawn), the Potency was “inactive”.
With O=C1CC(c2ccccc2)N(Cc2ccncc2)CCCN(Cc2cccnc2)CCN1 (stereo not drawn) the Potency was “inactive”.
For COc1cc(NC(=O)Cn2nc3n(c2=O)CCCCC3)cc(OC)c1OC, the Potency was “inactive”.
In the case of CN(C)C(=O)c1ccc2oc(-c3ccnc(Cl)c3)nc2c1, the Potency is reported as 28.2 µM (active).
With O=c1[nH]c(C2CCCN(Cc3ccccn3)C2)nn1-c1ccc(Cl)cc1 (stereo not drawn) the Potency was 3.16 µM (active).
For CNC(=O)c1cc(C)nc2onc(C3CCN(C(=O)C4CCCCC4)C3)c12 (stereo not drawn), the Potency was “inactive”.
With O=C(NCc1ccc(F)c(F)c1)c1ccc2nnc(-c3cccnc3)n2c1 the Potency was “inactive”.
In the case of COC1CN(c2cccc(F)c2)C12CCN(C1CCOCC1)CC2 (stereo not drawn), the Potency is reported as “inactive”.
With CCN1C(=O)COC[C@@H]1C(O)c1ccc(NC(=O)Cc2ccc(OC)cc2)cc1 (stereo partly drawn) the Potency was “inactive”.
For COc1cc(NC(=O)c2cc3c(N4CCSCC4)nc(C)cn3n2)cc(OC)c1, the Potency was “inactive”.
With O=C(NC1CCCC1)N1CCC(c2noc(-c3ccccc3)n2)C1 (stereo not drawn) the Potency was 39.8 µM (active).
With CN(C)C(=O)C1CN(C(=O)C2CCCC2)CC12CCOCC2 (stereo not drawn) the Potency was “inactive”.
In the case of COc1ccc2[nH]c(C(=O)N3C[C@@H](Oc4ccccc4)C[C@H]3C(=O)N3CCCC3)cc2c1, the Potency is reported as “inactive”.
For O=C(Nc1cccc(Cl)c1)C1CN(c2ccccc2)C(=O)N1 (stereo not drawn), the Potency was “inactive”.
With COc1ccc(C(=O)NCc2nnc3ccc(-c4ccc(C)cc4)nn23)cc1F the Potency was “inactive”.
For NC(=O)c1cccc(-c2ncc3c(n2)OCCN(c2cccc(C(F)(F)F)c2)C3=O)c1, the Potency was 15.8 µM (active).
In the case of C1CCC(COCCc2noc(C3CNC3)n2)C1, the Potency is reported as 7.94 µM (active).
In the case of COc1cccc(-c2cc(C(=O)Nc3cccc(F)c3)c3cnn(C)c3n2)c1, the Potency is reported as “inactive”.
With O=c1n(CCN2CCN([S+](=O)([O-])c3cccs3)CC2)nc2n1CCCC2 the Potency was “inactive”.
In the case of O=C(Cc1cccnc1)N1CCCC(c2nc(CCOCC3CCCC3)no2)C1 (stereo not drawn), the Potency is reported as “inactive”.
For COc1ccc(C2Cn3cnc(-c4nc(-c5ccc(OC)cc5OC)no4)c3CO2)cc1 (stereo not drawn), the Potency was 20 µM (active).
In the case of c1ccc(CO[C@@H]2CO[C@H]3[C@@H]2OC[C@@H]3n2nnnc2SCc2ccco2)cc1, the Potency is reported as 89.1 µM (active).
In the case of Cc1ccc(C(=O)N2C[C@@H](CO)[C@H](c3ccncc3)C2)c(C)c1, the Potency is reported as “inactive”.
In the case of COc1nccnc1NC1CCN(C(=O)CCc2ccccc2)CC1, the Potency is reported as “inactive”.
In the case of CNC(=O)N1CCC(N2CC(OCC3CC3)C23CCCCC3)CC1 (stereo not drawn), the Potency is reported as “inactive”.
For Cc1nc(N2CCC(NC(=O)C(C)Oc3ccccc3)CC2)cc(C(F)(F)F)n1 (stereo not drawn), the Potency was “inactive”.
With CN(CCO)CC1(O)CCCN(Cc2ccccc2F)C1=O (stereo not drawn) the Potency was “inactive”.
With COc1ccccc1C(=O)N1CCC2(C1)C(=NC1CCCCC1)NC(=O)N2c1cccnc1 (stereo not drawn) the Potency was “inactive”.
With O=C(C1CC1)N1CCn2c(nn(-c3ccc(F)cc3)c2=O)C1 the Potency was “inactive”.
For Cc1noc(C)c1-c1cc2cc(CNC3CCOCC3)oc2c(NC2CCN(C)CC2)n1, the Potency was 39.8 µM (active).
With CN1C[C@@H](NC(=O)COc2ccccc2)C[C@H]1c1nc(-c2ccc3c(c2)OCO3)no1 the Potency was “inactive”.
In the case of COc1ccccc1-c1cc(-c2cn[nH]c2)c2cncn2c1, the Potency is reported as 50.1 µM (active).
In the case of Cc1nc(-c2ccccc2OC2CN(C(=O)c3ccnn3C)C2)no1, the Potency is reported as “inactive”.
In the case of O=C1NCCN(Cc2ccccc2)C1CC(=O)N1CCN(c2ccccc2)CC1 (stereo not drawn), the Potency is reported as “inactive”.
For O=C(NCCc1ccccc1)c1ccc2nnc(-c3cccc(C(F)(F)F)c3)n2c1, the Potency was 39.8 µM (active).
In the case of COc1ccc(CC(=O)N2CCC[C@@H]2C(=O)N2CCC(N3CCOC3=O)CC2)cc1, the Potency is reported as “inactive”.
In the case of CCc1c(C)nn(CCNc2ncnc3c2c(C)nn3C)c1C, the Potency is reported as “inactive”.
For CCc1nc2nccc(-c3ccco3)n2n1, the Potency was “inactive”.
With Cc1ccc2c(n1)N(C)[C@H](CO)CCN(Cc1cccc(Cl)c1)C2 the Potency was “inactive”.
With COCCOc1cc(=O)n2c(c1C(=O)NCc1ccccc1)CCOCC2 the Potency was “inactive”.
For CC1(C)[C@H](Cc2cc(CCO)on2)C[C@@H]1NCC1CC1, the Potency was “inactive”.
In the case of C=CCN(C)C(=O)[C@@H](C)C1CC[C@@]2(C)Cc3sc(Nc4c(Cl)cccc4Cl)nc3[C@@H](C)[C@@H]2[C@H]1O (stereo partly drawn), the Potency is reported as 44.7 µM (active).
In the case of COCc1nc(CCNC(=O)Cc2c(C)noc2C)no1, the Potency is reported as “inactive”.
In the case of O=c1[nH]c(N2CCOCC2)nc2c1CCN(Cc1cccc(F)c1)CC2, the Potency is reported as “inactive”.
In the case of O=C(O)C[C@@H]1CCN(C(=O)C(=O)O)C[C@@H]1CC1=NCCc2cc(F)ccc21, the Potency is reported as “inactive”.
With O=C(c1ccc(F)c(F)c1)N1CCN(C2CCN(CCc3ccccc3)C2=O)CC1 (stereo not drawn) the Potency was “inactive”.
For COc1ccccc1C(=O)N1CCc2nnc([C@@H]3C[C@@H](O)CN3C)n2CC1, the Potency was “inactive”.
With COc1ccc(CN2CCC3(CC2)OCCN(Cc2ccccc2F)C3=O)cc1O the Potency was “inactive”.
For CC(CO)Nc1ncnc2c1CN(C1CCCNCC1)C(=O)CN2C (stereo not drawn), the Potency was “inactive”.
For O=C(c1ccccc1Cl)N1CC2(Cc3ccccc3NC2=O)C1, the Potency was “inactive”.
With COc1ccc([S+](=O)([O-])c2nnn3c2nc(NC2CCCC2)c2ccccc23)cc1 the Potency was “inactive”.
In the case of CCOCCN1C(=O)COC[C@@H]1[C@H](O)c1ccc(NC(=O)c2cnccn2)cc1, the Potency is reported as “inactive”.
For C[S+](=O)([O-])N1CCC2(C1)N=C(c1ccccn1)C(=O)N2 (stereo not drawn), the Potency was “inactive”.
With CC(C)CCNC(=O)c1cnc2c(c1)N(Cc1ccccc1)CCC2 the Potency was 79.4 µM (active).
With CCCN1CCCC2(CCN(C(=O)C(=O)c3cccn3C)C2)C1=O (stereo not drawn) the Potency was “inactive”.
In the case of O=C1CC(c2ccccc2)N(Cc2cn[nH]c2-c2ccc(F)cc2)CCCCCN1 (stereo not drawn), the Potency is reported as 39.8 µM (active).
With O=C1C(N2CCN(S(=O)(=O)c3ccccc3)CC2)CCN1CCc1ccccc1 (stereo not drawn) the Potency was “inactive”.
In the case of Cn1ncc(N2CCC(C(=O)NC3CCCC3)C2)cc1=O (stereo not drawn), the Potency is reported as “inactive”.
With Cc1ccc(-n2cccn2)c(CN2CCC(CNS(C)(=O)=O)C2)c1 (stereo not drawn) the Potency was “inactive”.
In the case of COC(=O)[C@@H]1Cc2ncn(Cc3ccc(OC)cc3)c2CN1S(C)(=O)=O, the Potency is reported as “inactive”.
With COc1cccc([S+](=O)([O-])N2CCCC3(CC(c4ccccc4)=NO3)C2)c1 (stereo not drawn) the Potency was “inactive”.
For COc1ccc(CNC(=O)c2c(C)sc3ccn(CC(C)C)c(=O)c23)cc1OC, the Potency was “inactive”.
With CC(=O)N1CCC(N2CCC[C@H]2c2nc(-c3ccc(-c4cncnc4)nc3)no2)CC1 the Potency was “inactive”.
In the case of CCOc1ccccc1NC(=O)Cn1c(N2CCOCC2)nc(CC)cc1=O, the Potency is reported as “inactive”.
In the case of COc1cc2c(cc1OC)C(CNC(=O)c1ccc(Cl)cc1)N(C(=O)Nc1ccccc1)CC2 (stereo not drawn), the Potency is reported as “inactive”.
For CCc1cc(C(=O)N2CCC(Oc3ccccc3)(C(=O)O)CC2)cs1, the Potency was “inactive”.
In the case of Cc1ccc(NC(=O)[C@@H]2CNC[C@H](C(=O)NCc3ccccn3)C2)cn1, the Potency is reported as “inactive”.
With COc1ccc(CC(=O)Nc2cc(-c3cccnc3)nn2-c2ccccc2)cc1 the Potency was “inactive”.
With CN1CCCN(C(=O)c2ccccc2OC(F)(F)F)c2ccccc21 the Potency was “inactive”.
With Cc1nn2c(c1-c1ccccc1-c1ccccc1)N(CC1CC1)CCC2 the Potency was 3.16 µM (active).
In the case of O=C(c1cc2ccccc2o1)N1CCC2(CNS(=O)(=O)c3cnccc3O2)C1 (stereo not drawn), the Potency is reported as “inactive”.
In the case of Cc1cccc(-c2nc3ccc(C(=O)N4CCCCC4)cc3o2)n1, the Potency is reported as 10 µM (active).
For COc1cc(-c2noc(-c3nc(-c4ccc5c(c4)OCO5)no3)n2)cc(OC)c1OC, the Potency was “inactive”.
For O=C1Nc2ccc(-c3ccccc3F)cc2C(=O)N2CCN(C(=O)c3cccs3)C[C@H]12, the Potency was “inactive”.
For COc1cccc(NC(=O)c2c(OC)cc(=O)n3c2CCCC3)c1, the Potency was “inactive”.
For Cc1cc(C(=O)N2CCCC(Cc3noc(-c4cccnc4)n3)C2)nn1C (stereo not drawn), the Potency was “inactive”.
With Cc1ccc2[nH]c(=O)c(CCC(=O)NCc3ccncc3)cc2c1 the Potency was “inactive”.
In the case of O=C(NCc1ccc2c(c1)OCO2)C1CCCN(Cc2cccc(-c3cccs3)c2)C1 (stereo not drawn), the Potency is reported as 31.6 µM (active).
For CCc1cc(=O)n(CC(=O)Nc2cccc(C(C)=O)c2)c(-c2ccccc2)n1, the Potency was 35.5 µM (active).
In the case of CN(CC#N)C(=O)[C@H]1CN(Cc2ccccc2)C[C@H]1C(=O)O, the Potency is reported as “inactive”.
In the case of CCN(CC)C(=O)[C@@H](C)C1CC[C@@]2(C)Cc3sc(N)nc3[C@@H](C)[C@@H]2[C@H]1O (stereo partly drawn), the Potency is reported as “inactive”.
In the case of COc1ccccc1Nc1ccnc(N2CCC(NC(=O)NC(C)C)CC2)n1, the Potency is reported as “inactive”.
With O=C1Nc2ccc(-c3ccsc3)cc2C(=O)N2CC[C@H](NS(=O)(=O)c3cccs3)[C@@H]12 the Potency was “inactive”.
In the case of O=[S+]([O-])(c1ccccc1)N1CCCC2(CC(c3ccccn3)=NO2)C1 (stereo not drawn), the Potency is reported as “inactive”.
For CC(C)(C)NC(=O)N1CCCC(c2nc(CCOCC3CCOCC3)no2)C1 (stereo not drawn), the Potency was “inactive”.
In the case of COC(=O)CNC(=O)NC1CCN(C(=O)N2CC3CC(C2)[C@H]2CCCC(=O)N2C3)CC1 (stereo partly drawn), the Potency is reported as “inactive”.
In the case of COc1ccc(-c2ncc3c(n2)OCCN(Cc2ccccc2)C3=O)cn1, the Potency is reported as 35.5 µM (active).
With CN(C)S(=O)(=O)N1CCCOCCNC(=O)[C@@H]2CCC[C@@H]21 the Potency was “inactive”.
In the case of CNC(=O)c1cccc(-c2cnc3[nH]cc(CC(=O)NCc4cccc(F)c4)c3c2)c1, the Potency is reported as 89.1 µM (active).
With Cc1cc(C(=O)N2CC[C@@H]3CN(Cc4ccccc4)[C@@H]3C2)nn1C the Potency was “inactive”.
With O=C1NCc2ccccc2CC12CCN(Cc1ccc(O)cc1)CC2 the Potency was “inactive”.
In the case of O=C(CCNc1cnc2cnccn12)NC1CCN(Cc2ccccc2)CC1, the Potency is reported as “inactive”.
In the case of Cc1nc(N2CCC(NC(=O)c3ccc4c(c3)OCO4)CC2)cc(C(F)(F)F)n1, the Potency is reported as “inactive”.
In the case of CC(C)C(=O)N1CCC2(CC1)OC(=O)N(Cc1ccccc1F)C2(C)c1ccccc1 (stereo not drawn), the Potency is reported as 44.7 µM (active).
With COc1ccc(-c2ccc(C(=O)NCc3ccc(F)cc3)cc2)nn1 the Potency was “inactive”.
For O=C(c1ccoc1)N1CCCC(c2nc(CCOCC3CCCC3)no2)C1 (stereo not drawn), the Potency was “inactive”.
In the case of Cc1oc2ccn(Cc3ccccc3F)c(=O)c2c1C(=O)NCCCN1CCCCC1C (stereo not drawn), the Potency is reported as 39.8 µM (active).
